The whole screen tested about 5,500 compounds, of which about 2,000 (36%) were called active. Another 18% or so got no clear call; they are omitted. No stated cut-off is given here; in the data, active means normalized growth mostly below about 0.91 (no sharp cut-off); inconclusive means no clear call, values can overlap the other calls; inactive means mostly above about 0.92. Some of the results follow.
Assay: chemical genetic growth profiling, strain panel (AID 1159580);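 further: tested at 20 µM; growth read once vehicle control cultures reached saturation at 30 °C; 1 = growth at the plate median or of vehicle wells; lower values mean less growth of the strain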
Conditions: growth OD

Measured: normalized growth

Oc1ccc(Cl)cc1Cc1cc(Cl)ccc1O
active: S. cerevisiae deletion strains, locus YJR075W, strain HOC1, hits give low values 0.0746 | S. cerevisiae deletion strains, locus YKL009W, strain mrt4, hits give low values 0.092 | S. cerevisiae deletion strains, locus YKL068W, hits give low values 0.101 | S. cerevisiae deletion strains, locus YKL085W, strain MDH1 (second series), hits give low values 0.0549 | S. cerevisiae deletion strains, locus YKL085W, strain MDH1, hits give low values 0.0549 | S. cerevisiae deletion strains, locus YKL160W, strain elf1, hits give low values 0.0693 | S. cerevisiae deletion strains, locus YKL190W, strain CNB1, hits give low values 0.0512 | S. cerevisiae deletion strains, locus YKR001C, strain vps1, hits give low values 0.0604 | S. cerevisiae deletion strains, locus YKR026C, strain gcn3, hits give low values 0.13 | S. cerevisiae deletion strains, locus YKR091W, strain srl3, hits give low values 0.0642 | S. cerevisiae deletion strains, locus YLL001W, strain dnm1, hits give low values 0.113 | S. cerevisiae deletion strains, locus YLL026W, hits give low values 0.0579 | S. cerevisiae deletion strains, locus YLL041C, strain sdh2, hits give low values 0.0645 | S. cerevisiae deletion strains, locus YLR027C, strain aat2, hits give low values 0.0566 | S. cerevisiae deletion strains, locus YLR039C, strain RIC1, hits give low values 0.0807 | S. cerevisiae deletion strains, locus YLR058C, strain SHM2, hits give low values 0.0611 | S. cerevisiae deletion strains, locus YLR102C, strain apc9, hits give low values 0.0602 | S. cerevisiae deletion strains, locus YLR113W, strain HOG1, hits give low values 0.165 | S. cerevisiae deletion strains, locus YLR221C, strain rsa3, hits give low values 0.0636 | S. cerevisiae deletion strains, locus YLR258W, strain gsy2, hits give low values 0.0643 | S. cerevisiae deletion strains, locus YLR262C, strain YPT6 (second series), hits give low values 0.0751 | S. cerevisiae deletion strains, locus YLR262C, strain YPT6, hits give low values 0.101 | S. cerevisiae deletion strains, locus YLR268W, strain sec22, hits give low values 0.0687 | S. cerevisiae deletion strains, locus YLR320W, strain mms22, hits give low values 0.0873 | S. cerevisiae deletion strains, locus YLR330W, strain CHS5, hits give low values 0.0555 | S. cerevisiae deletion strains, locus YLR342W, strain FKS1 (second series), hits give low values 0.0854 | S. cerevisiae deletion strains, locus YLR342W, strain FKS1, hits give low values 0.0648 | S. cerevisiae deletion strains, locus YLR357W, strain rsc2, hits give low values 0.273 | S. cerevisiae deletion strains, locus YLR370C, strain arc18, hits give low values 0.108 | S. cerevisiae deletion strains, locus YLR371W, strain rom2, hits give low values 0.0629 | S. cerevisiae deletion strains, locus YLR384C, strain iki3, hits give low values 0.118 | S. cerevisiae deletion strains, locus YLR418C, strain cdc73, hits give low values 0.098 | S. cerevisiae deletion strains, locus YML016C, strain PPZ1, hits give low values 0.0858 | S. cerevisiae deletion strains, locus YML032C, strain rad52, hits give low values 0.0693 | S. cerevisiae deletion strains, locus YML120C, strain ndi1, hits give low values 0.0588 | S. cerevisiae deletion strains, locus YML124C, strain tub3, hits give low values 0.0644 | S. cerevisiae deletion strains, locus YMR058W, strain fet3, hits give low values 0.131 | S. cerevisiae deletion strains, locus YMR078C, strain ctf18, hits give low values 0.071 | S. cerevisiae deletion strains, locus YMR125W, strain sto1, hits give low values 0.0949 | S. cerevisiae deletion strains, locus YMR129W, hits give low values 0.0627 | S. cerevisiae deletion strains, locus YMR205C, strain PFK2, hits give low values 0.102 | S. cerevisiae deletion strains, locus YMR223W, strain ubp8, hits give low values 0.066 | S. cerevisiae deletion strains, locus YMR231W, strain pep5, hits give low values 0.085 | S. cerevisiae deletion strains, locus YMR263W, strain SAP30, hits give low values 0.0643 | S. cerevisiae deletion strains, locus YMR307W, strain GAS1, hits give low values 0.145 | S. cerevisiae deletion strains, locus YNL067W, strain RPL9B, hits give low values 0.0779 | S. cerevisiae deletion strains, locus YNL071W, strain lat1, hits give low values 0.0636 | S. cerevisiae deletion strains, locus YNL128W, strain TEP1, hits give low values 0.0892 | S. cerevisiae deletion strains, locus YNL153C, strain GIM3, hits give low values 0.0714 | S. cerevisiae deletion strains, locus YNL183C, strain NPR1, hits give low values -0.00267 | S. cerevisiae deletion strains, locus YNL209W, strain ssb2, hits give low values 0.0857 | S. cerevisiae deletion strains, locus YNL233W, strain BNI4, hits give low values 0.056 | S. cerevisiae deletion strains, locus YNL248C, strain rpa49, hits give low values 0.109 | S. cerevisiae deletion strains, locus YNL250W, strain rad50, hits give low values 0.0758 | S. cerevisiae deletion strains, locus YNL271C, strain bni1, hits give low values 0.0676 | S. cerevisiae deletion strains, locus YNL298W, strain CLA4, hits give low values 0.0642 | S. cerevisiae deletion strains, locus YNL307C, strain MCK1, hits give low values 0.0664 | S. cerevisiae deletion strains, locus YNL322C, strain KRE1 (second series), hits give low values 0.0828 | S. cerevisiae deletion strains, locus YNL322C, strain KRE1, hits give low values 0.0618 | S. cerevisiae deletion strains, locus YNR049C, strain mso1, hits give low values 0.109 | S. cerevisiae deletion strains, locus YNR052C, strain pop2, hits give low values 0.0645 | S. cerevisiae deletion strains, locus YOL006C, strain TOP1, hits give low values 0.0992 | S. cerevisiae deletion strains, locus YOL012C, strain htz1 0.176 | S. cerevisiae deletion strains, locus YOL147C, strain pex11, hits give low values 0.0563 | S. cerevisiae deletion strains, locus YOR001W, strain rrp6, hits give low values 0.0685 | S. cerevisiae deletion strains, locus YOR061W, strain CKA2, hits give low values 0.0631 | S. cerevisiae deletion strains, locus YOR069W, strain VPS5, hits give low values 0.0593 | S. cerevisiae deletion strains, locus YOR070C, strain gyp1, hits give low values 0.0618 | S. cerevisiae deletion strains, locus YOR080W, strain dia2, hits give low values 0.0748 | S. cerevisiae deletion strains, locus YOR083W, strain WHI5, hits give low values 0.0694 | S. cerevisiae deletion strains, locus YOR106W, strain vam3, hits give low values 0.0658 | S. cerevisiae deletion strains, locus YOR136W, strain idh2, hits give low values 0.0708 | S. cerevisiae deletion strains, locus YOR144C, strain elg1, hits give low values 0.0576 | S. cerevisiae deletion strains, locus YOR184W, strain ser1, hits give low values 0.0699 | S. cerevisiae deletion strains, locus YOR231W, strain MKK1, hits give low values 0.123 | S. cerevisiae deletion strains, locus YOR265W, strain rbl2, hits give low values 0.0619 | S. cerevisiae deletion strains, locus YOR270C, strain vph1, hits give low values 0.101 | S. cerevisiae deletion strains, locus YOR290C, strain snf2, hits give low values 0.0874 | S. cerevisiae deletion strains, locus YOR316C, strain cot1, hits give low values 0.0588 | S. cerevisiae deletion strains, locus YPL051W, strain arl3, hits give low values 0.0629 | S. cerevisiae deletion strains, locus YPL055C, strain LGE1, hits give low values 0.0724 | S. cerevisiae deletion strains, locus YPL078C, strain atp4, hits give low values 0.0851 | S. cerevisiae deletion strains, locus YPL106C, strain sse1, hits give low values 0.107 | S. cerevisiae deletion strains, locus YPL240C, strain hsp82, hits give low values 0.0585 | S. cerevisiae deletion strains, locus YPL241C, strain CIN2, hits give low values 0.0663 | S. cerevisiae deletion strains, locus YPL256C, strain CLN2, hits give low values 0.114 | S. cerevisiae deletion strains, locus YPR119W, strain clb2, hits give low values 0.0612 | S. cerevisiae deletion strains, locus YPR141C, strain kar3, hits give low values 0.0922 | S. cerevisiae deletion strains, locus YPR163C, strain tif3, hits give low values 0.07 | S. cerevisiae deletion strains, locus YPR167C, strain met16, hits give low values 0.0608 | S. cerevisiae deletion strains, strain wtn01, hits give low values 0.065 | S. cerevisiae strains, strain wild type, hits give low values 0.051
